# The whole screen tested about 6,200 compounds, of which about 2,900 (47%) were called active. So high a share suggests a set chosen from earlier hits. The list shows a part of the results. A number with no mark means an inactive call. No stated cut-off is given here; in the data, active means inhibition above about 50%; inactive means the rest.
# Assay: Mycobacterium tuberculosis growth inhibition, primary screen (AID 1259343)
# Details: inhibition: at 10 µM, active compounds read high; outcome: 10 uM
row,SMILES,inhibition
1,O=C(NC1CC1)N1CCN(Cc2ccc(-c3ccccc3F)s2)CC1,97.6% (active)
2,c1cncc(-c2nc(NC3CCCCCCC3)c3ccccc3n2)c1,39.2%
3,N#Cc1ccc(-c2ccc(O)cc2)cc1,96.9% (active)
4,COc1ccccc1N1CCC(CNc2cncc(Cl)n2)C1 (stereo not given),85% (active)
5,CCCn1ccnc1SCC(=O)NC(=O)NC12CC3CC(CC(C3)C1)C2,32.7%
6,Fc1ccc(C2C=C3Oc4ccccc4N=C3NN2)cc1 (stereo not given),92.6% (active)
7,O=C(NCc1cccs1)c1cc(Br)ccc1F,83.2% (active)
8,Clc1ccccc1-c1nnc(-c2ccc3c(c2)OCO3)o1,72.5% (active)
9,CCCc1cc(=O)[nH]c(-n2nc(C)cc2NC(=O)c2ccc(OC)c(OC)c2)n1,102% (active)
10,O=C(CCNc1ccc(Cc2ccncc2)cc1)c1ccc2c(c1)OCO2,84.6% (active)
11,COc1ccc(N2CCN(Cc3cc(C)c(C)cc3O)CC2)cc1,83.8% (active)
12,COc1ccc(Nc2nc3c(C)cccn3c(=O)c2/C=N\Nc2ccccc2)cc1,88.8% (active)
13,CN(Cc1cccc(-n2cccn2)c1)Cc1nc(Cc2ccccc2Cl)no1,inactive
14,C1=CCC(c2nc(Cc3cccnc3)no2)CC1 (stereo not given),-4.1%
15,Fc1ccc(-c2nnc(SCc3cc(Cl)c4c(c3)OCCO4)o2)cc1,95.4% (active)
16,O=S(=O)(/C=C/C=C/Sc1ccccc1)c1ccccc1,90.4% (active)
17,Cc1ccc(-c2nnc(SCC(=O)NC3CC3)o2)cc1,-24.4%
18,CCCCn1c(O)c(C=Nc2ccc(CC)cc2)c(C)c(C#N)c1=O,24.8%
19,COC(=O)C1CCCc2c1ccn2CC=C(C)C (stereo not given),27.3%
20,C(=Nc1ccc(C23CC4CC(CC(C4)C2)C3)cc1)c1ccncc1,-6.32%
21,Cn1c(=O)c2c(ncn2CCOC(=O)c2cc(=O)[nH]c3ccccc23)n(C)c1=O,-7.86%
22,Fc1ccc(OCc2nc(CSc3nnnn3C3CC3)cs2)cc1,4.6%
23,FC(F)(F)c1ccc(NCc2csc(-c3ccco3)n2)cc1,89.6% (active)
24,COc1ccc(F)cc1C(=O)C1CCCN(C(=O)Nc2ccc(SC)cc2)C1 (stereo not given),2.1%
25,CC1(C)Oc2ccc(NC(=O)c3ccnc(NC4CC4)c3)cc2O1,-11.8%
26,O=C(NCc1ccc(Cl)cc1)c1c(O)nc2sccn2c1=O,81.1% (active)
27,O=S(=O)(Nc1ccc(F)c(F)c1)c1ccc(Cl)c(Cl)c1,17.1%
28,CNC(=O)c1ccc(N(C)Cc2ccc(Cl)s2)nc1,18.8%
29,CC(C)(C)c1cc2nc(C(=O)O)cc(-c3cccc(C(F)(F)F)c3)n2n1,43.3%
30,Cc1ccn2cc(C(=O)Nc3nc4ccccc4s3)nc2c1,50.8% (active)

# — PubChem BioAssay AID1259343 (VanderVen Lab, College of Veterinary Medicine, Cornell …, 2017)
